# Measured values reported in PubChem BioAssay (NCI).
# This is part of a sample that, as a whole, favours compounds with a hit. Of some 79,000 tested, about 15% had one in any assay. Unmarked numbers belong to inactive results. Active and inactive are the calls of the source. Rule as the data show it: active = growth inhibition above about 70%; inactive = the rest.
# Assay: NCI Yeast Anticancer Drug Screen. Data for the cln2 rad14 strain (AID 165);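 also: 0% = growth equal to vehicle treated cultures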
# Conditions: S. cerevisiae cln2 rad14 strain, at 50.0 µM, hits give high values
# Method in brief: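 Growth inhibition, relative to vehicle-treated controls, is the read-out. The test organism is a yeast strain with defined genetic alterations, cln2 rad14.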
row,Compound,growth inhibition
1,CC1(C(Cl)Cl)C=CC(=O)c2ccccc21 (stereo not given),15.3%
2,NC(C(F)(F)F)(C(F)(F)F)P(=O)(Cc1ccccc1)Cc1ccccc1,-13.8%
3,COC1CCC(C(C)(C)C)CC1 (stereo not given),-3.8%
4,O=C(NCCc1c(-c2ccccc2)[nH]c2ccccc12)C1CCCCC1,-6.1%
5,CCCCC1CCC2CCCCC2C1 (stereo not given),-18.1%
6,Cc1cc(=O)n2[nH]nnc2n1,13.2%
7,COC(=O)CNC(=O)C(Cc1ccccc1)NC(=O)OCc1ccccc1 (stereo not given),1.9%
8,C=CCSc1ccc(Cl)cc1[N+](=O)[O-],-8.45%
9,N#CC1(OC2OC(CO)C(O)C(O)C2O)C=CCC1 (stereo not given),-7.45%
10,Brc1cc2ccccc2nc1-c1ccccc1,-23.4%
11,CN(C)NC(=O)Nc1cccc2ccccc12,-22.4%
12,COC(=O)C(CC(=O)Nc1ccc(Cl)c(Cl)c1)C(=O)C(=O)NC1C2CC3CC(C2)CC1C3 (stereo not given),7.8%
13,CCOC(=O)C1C(C)C2(C#N)C(=N)OC1(C)C2(C#N)C#N (stereo not given),1.5%
14,S=c1sc2c(Cl)nc(Cl)nc2n1-c1ccccc1,-1%
15,COc1ccc(C=Nc2ccc(O)cc2)cc1,34.1%
16,COc1cc(C(O)CCBr)c(OC)cc1C (stereo not given),-0.85%
17,COc1ccc(/C=N/N=C/c2ccc(OC)cc2)cc1,-34.5%
18,CCCCCCCCOC(=O)c1cc([N+](=O)[O-])c(Sc2ncnc3nc[nH]c23)c([N+](=O)[O-])c1,11.8%
19,CN1CCN(C(=O)NC2CCCCC2)CC1,-44.4%
20,O=CC1=CCC2c3[nH]c4ccccc4c3CCN2C1 (stereo not given),27.2%

row,Compound,growth inhibition
1,C=C1C(=O)OC2C1C(OC(=O)/C(=C/C)COC(C)=O)CC1(CO1)C1C(OC(=O)/C(=C/C)CO)C=C(C)C21 (stereo not given),1.55%
2,CCc1ccccc1OCC(O)CO (stereo not given),-11.5%
3,Cc1ccc2nc(CN(CCO)CCO)cc(=O)n2c1,4%
4,CCOC(=O)C(C)(C(C)=O)c1nc(=S)[nH]c(=S)[nH]1 (stereo not given),-19.8%
5,CCCCCCCCCCCCCCCCS(=O)(=O)N/N=C(\c1ccc(C(C)C)cc1)N1CCOCC1,9.3%
6,NC(=O)C(=CNC(=S)Nc1ccc(S(=O)(=O)Nc2ccccn2)cc1)C(N)=O,-4.1%
7,CCOC(=O)C1CC(=O)c2cc(OC)c(OC)cc2C1c1ccc(OC)c(OC)c1 (stereo not given),-29.7%
8,COC(=O)c1cc2cccn2cn1,-27.4%
9,O=C1c2cc([N+](=O)[O-])cc3cc([N+](=O)[O-])cc(c23)C(=O)N1CCNCCNCCNCCN1C(=O)c2cc([N+](=O)[O-])cc3cc([N+](=O)[O-])cc(c23)C1=O,90.8% (active)
10,C1CSCCSCSCCS1,30.7%
11,CCCCCCCCCCCO/N=C\c1c2c(O)c3c(O)c(C)c4c(c3c1O)C(=O)C(C)(O/C=C\C(OC)C(C)C(OC(C)=O)C(C)C(O)C(C)C(O)C(C)/C=C\C=C(\C)C(=O)N2)O4 (stereo not given),-9.75%
12,CC1(C)c2ccccc2C(=O)c2ccccc21,-4.6%
13,CCC(CC)OCc1ccccc1,5.5%
14,CCCCCCC(C)(O)C(C)O (stereo not given),14.9%
15,CC[N+](C)(CC)c1cccc(OC(=O)N2CCCCC2)c1,0.2%
16,S=C1Cc2c(-c3ccccc3)cc(-c3ccc(Cl)cc3)nc2-c2ccccc2N1,2.55%
17,CCCC(=O)/C=C\c1ccccc1,-61.9%
18,Cc1ccc(S(=O)(=O)NCNS(=O)(=O)c2ccc(C)cc2)cc1,14%
19,N#C/C(=C\C=C\c1ccccc1)C(N)=O,-7.45%
20,O=C(C#CP(=O)(O)c1ccccc1)c1ccccc1,17.5%
